Values joined by “and” are separate entries in the source; they are usually repeats but may differ in a detail not shown here. Identical values can stand only once. Records with an inconclusive call do not appear. Where a structure was tested more than once in an assay, its records may differ in their call. Active and inactive are the calls of the source. Calls follow the shape of the dose curve; as a rule, active = well fitted curve in the direction sought with a large enough effect; inconclusive = small, poorly fitted or top-dose-only effect, or another doubt; inactive = no such curve, though single readings can be large; an effect the other way counts as inactive or inconclusive.
Assays:
[1] = P-glycoprotein substrates identified in KB-3-1 adenocarcinoma cell line, qHTS therapeutic library screen (AID 1346986); also: nearly all actives have a fitted effect of over 60% in size;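 also: potency is read from the fitted curve at half-maximal effect; potency is for cytotoxicity meaning loss of cell viability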
How it was run: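 Viability read by CellTiter-Glo after 72 h compound exposure in dose-response of KB-3-1 and KB-8-5-11 (P-gp-high) cells. Hits needed AC50 < 10 uM, >50% maximum response and curve class -1.1 to -2.4. Cherry-picks retested ± tariquidar, including pcDNA/MDR-19 HEK-293 pair.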

[2] = P-glycoprotein substrates identified in KB-8-5-11 adenocarcinoma cell line, qHTS therapeutic library screen (AID 1346987); also: nearly all actives have a fitted effect of over 65% in size; also: potency is read from the fitted curve at half-maximal effect
How it was run: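 Luminescence from CellTiter-Glo, read 5 min after addition, quantified survival of KB-8-5-11 (P-gp-overexpressing) cells exposed to compounds for 72 h. AC50 was derived from concentration-response curves.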

[3] = NS1 protein of Zika virus - qHTS assay to identify small molecule inhibitors in human HEK 293 cells (AID 1347053); also: nearly all actives have a fitted effect of over 55% in size; also: potency is read from the fitted curve at half-maximal effect;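 as to activity change, negative = inhibition: series mostly up to about 46 µM; plate controls were infected untreated cells for no effect and uninfected cells for full effect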
How it was run: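 TR-FRET signal from two anti-ZIKV NS1 antibodies quantified NS1 in HEK 293 cells 24 h after MR766 infection at MOI = 0.5; compounds were added 1 h before virus. Uninfected cells and infected cells defined the NS1 normalization range.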

[4] = qHTS of pediatric cancer cell lines to identify multiple opportunities for drug repurposing: Primary screen for DAOY cells (AID 1347090); also: nearly all actives have a fitted effect of over 55% in size; also: potency is read from the fitted curve at half-maximal effect;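 as to activity change, negative = cytotoxic: series mostly up to about 46 µM; plate controls were DMSO for no effect and bortezomib for full effect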
How it was run: (§1)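 Cell viability, CellTiter-Glo luminescence; 500-1,000 cells/well, 8- or 11-point titration, 48 h compound exposure at 37 degrees C, 5% CO2. Controls: DMSO neutral, bortezomib 2.3 µM final as positive.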

[5] = qHTS of pediatric cancer cell lines to identify multiple opportunities for drug repurposing: Primary screen for A673 cells (AID 1347092); also: nearly all actives have a fitted effect of over 45% in size; also: potency is read from the fitted curve at half-maximal effect; as to activity change, negative = cytotoxic: % is scaled to controls: 0 for no effect and ±100 for the full control effect
How it was run: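 Cell viability of A673 measured by CellTiter-Glo ATP luminescence after 48 hours compound exposure. Dilution series spanned 0.78 nM to 46 µM (MIPE, 11-point) or 0.59 nM to 46 µM (NPC, 8-point); bortezomib 2.3 uM positive control.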

[6] = qHTS of pediatric cancer cell lines to identify multiple opportunities for drug repurposing: Primary screen for BT-37 cells (AID 1347094); also: potency is read from the fitted curve at half-maximal effect;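 as to activity change, negative = cytotoxic: series mostly up to about 57 µM; plate controls were DMSO for no effect and bortezomib for full effect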
How it was run: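 Plated cells (500-1,000 per well, growth media) were allowed to settle for 5 hours, treated with compound dilutions for 48 hours, then lysed with CellTiter-Glo for 15 min at room temperature before luminescence reading.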

[7] = qHTS of pediatric cancer cell lines to identify multiple opportunities for drug repurposing: Primary screen for TC32 cells (AID 1347089); also: nearly all actives have a fitted effect of over 60% in size; also: potency is read from the fitted curve at half-maximal effect; as to activity change, negative = cytotoxic: % is scaled to controls: 0 for no effect and ±100 for the full control effect
How it was run: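 Luminescent ATP read-out (CellTiter-Glo) of metabolically active TC32 cells after 48 h exposure. Concentration-response curves came from 11-point (MIPE, 0.78 nM–46 µM) or 8-point (NPC, 0.59 nM–46 µM) primary titrations; follow-up used 11 points.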

[8] = qHTS of pediatric cancer cell lines to identify multiple opportunities for drug repurposing: Primary screen for SK-N-MC cells (AID 1347093); also: potency is read from the fitted curve at half-maximal effect;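 as to activity change, negative = cytotoxic: series mostly up to about 46 µM; plate controls were DMSO neutral control for no effect and bortezomib for full effect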
How it was run: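 Metabolically active cells were quantified by ATP-dependent luminescence (CellTiter-Glo, 15 min at room temperature) following 48 h treatment. Cells had been plated at 500-1,000 per well and settled for 5 h beforehand.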

[9] = Identifying Small Molecule Inhibitors of Pancreatic Cancer Stem Cells (A278, Adherent) (AID 1259361); also: nearly all actives have a fitted effect of over 35% in size
How it was run: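 Adherent (2D) versus sphere (3D) formats; spheres generated 14 d in SCM beforehand. Compound transferred by pin tool after 4 h, 48 h incubation, CellTiter-Glo endpoint.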

[10] = qHTS of pediatric cancer cell lines to identify multiple opportunities for drug repurposing: Primary screen for SJ-GBM2 cells (AID 1347091); also: potency is read from the fitted curve at half-maximal effect;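 as to activity change, negative = cytotoxic: plate controls were DMSO neutral control for no effect and bortezomib for full effect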
How it was run: as §1

CN1c2cc(O)c(N=NC(N)=O)cc2CC1S(=O)(=O)O (stereo unspecified)
inactive: Potency [1] | Potency [2] | Potency [3] | Potency [4] | Potency [5] | Potency [6]

Cc1ccc(CN2CCNCC2)cc1NC(=O)CNc1ccc(F)c(F)c1
inactive: Potency [1] | Potency [2] | Potency [3] | Potency [7] | Potency [4] | Potency [5] | Potency [8] | Potency [6]

O=C(O)C1(Cc2cccc(Nc3nccs3)n2)CCC(Oc2cccc(Cl)c2F)CC1 (stereo unspecified)
active: Potency [1] 517 nM | Potency [2] 411 nM | Potency [8] 1660 nM
inactive: Potency [3] | Potency [6]

Cc1ccc(C(N)=O)cc1Nc1nccc(-c2cn(C(C)C)c3cnccc23)n1
active: IC50 (viability decrease) [9] 8330 nM | Potency [2] 20600 nM | Potency [10] 7430 nM | Potency [5] 3720 nM | Potency [8] 5900 nM | Potency [6] 9680 nM

Cc1ccc2nc(NC(=O)CSc3nc4c(c(=O)n3-c3ccccc3)SCC4)sc2c1
active: Potency [4] 18700 nM | Potency [10] 14800 nM | Potency [5] 14800 nM | Potency [8] 26400 nM
inactive: Potency [2] | Potency [3] | Potency [7]

O=C(c1cncc(Br)c1)N1CCC(N2CCCC2)CC1
inactive: Potency [1] | Potency [7] | Potency [4] | Potency [10] | Potency [5] | Potency [8] | Potency [6]

COc1cccc2c(NCc3ccccc3)nc(-n3c(N)nc4ccccc43)nc12
inactive: Potency [2] | Potency [7]
active: Potency [3] 9350 nM | Potency [4] 9350 nM | Potency [10] 9350 nM | Potency [5] 5900 nM | Potency [8] 3720 nM | Potency [6] 7690 nM

Cc1coc2c1C(=O)C(=O)c1c-2ccc2c1CCCC2(C)C
inactive and 9.2 µM (active): Potency [2]
active: Potency [8] 8330 nM | Potency [6] 21700 nM
inactive: Potency [3] | Potency [7]

C[C@]12CC[C@H](O)CC1=CCC1C2CC[C@]2(C)C(n3cnc4ccccc43)=CCC12 (stereo partly specified)
inactive: Potency [2] | Potency [3] | Potency [7]
active: Potency [10] 23500 nM | Potency [5] 14800 nM

CCc1c2c(nc3ccc(O)cc13)-c1cc3c(c(=O)n1C2)COC(=O)[C@]3(O)CC
active: Potency [2] 231 nM | Potency [3] 3.7 nM | Potency [7] 8.3 nM | Potency [5] 7.4 nM | Potency [8] 2.1 nM | Potency [6] 8.6 nM

C=CC(=O)Nc1cccc(Oc2nc(Nc3ccc(N4CCN(C)CC4)cc3)ncc2Cl)c1
active: Potency [2] 3.32 µM and 7.31 µM | Potency [3] 13200 nM | Potency [7] 7390 nM | Potency [4] 935 nM | Potency [10] 1870 nM | Potency [5] 935 nM | Potency [8] 469 nM | Potency [6] 21700 nM

COc1ccc(-c2cc3c(C)nc(N)nc3n(C3CCC(OCCO)CC3)c2=O)cn1 (stereo unspecified)
active: Potency [1] 184 nM | Potency [3] 1480 nM | Potency [7] 186 nM | Potency [4] 118 nM | Potency [5] 93.5 nM | Potency [8] 5.3 nM | Potency [6] 243 nM

Nc1ncnc2c1c(-c1cnc3[nH]ccc3c1)nn2C1CCCC1
active: Potency [2] 590 nM and 2.06 µM | Potency [3] 16600 nM | Potency [7] 5870 nM | Potency [10] 132 nM | Potency [5] 1870 nM | Potency [8] 66.2 nM | Potency [6] 1720 nM

COc1ccc(CC2c3cc(OC)c(OC)cc3CC[N+]2(C)CCC(=O)OCCCCCOC(=O)CC[N+]2(C)CCc3cc(OC)c(OC)cc3C2Cc2ccc(OC)c(OC)c2)cc1OC (stereo unspecified)
inactive: Potency [2] | activity change, negative = inhibition [3] -9.69% [at 9.2 µM] | activity change, negative = cytotoxic [7] -1.18% [at 9.17 µM] | activity change, negative = cytotoxic [4] -5.91% [at 9.22 µM] | activity change, negative = cytotoxic [10] 27.6% [at 9.22 µM] | activity change, negative = cytotoxic [5] -4.72% [at 9.22 µM] | activity change, negative = cytotoxic [8] -16.8% [at 9.22 µM] | activity change, negative = cytotoxic [6] 6.03% [at 11.5 µM]

CN(C)Cc1c(C(=O)NCCOc2ccc(C(=O)NO)cc2)oc2ccccc12
inactive: Potency [3]
active: Potency [2] 7.43 µM and 4.61 µM | Potency [7] 5870 nM | Potency [10] 1050 nM | Potency [5] 935 nM | Potency [8] 743 nM | Potency [6] 1930 nM

COC(=O)C[C@](O)(CCCC(C)(C)O)C(=O)O[C@@H]1C(OC)=C[C@]23CCCN2CCc2cc4c(cc2[C@H]13)OCO4
active: Potency [2] 8200 nM
inactive: Potency [3] | Potency [7] | Potency [5] | Potency [6]

Nc1nc(NCCNc2ncc(-n3ccnc3)c(-c3ccc(Cl)cc3Cl)n2)ccc1[N+](=O)[O-]
inactive: Potency [1] | Potency [3]
active: Potency [4] 14800 nM | Potency [10] 4690 nM | Potency [5] 9350 nM | Potency [8] 1660 nM

CC1(C)O[C@@H]2C[C@@H]3[C@H]4C[C@@H](F)C5=CC(=O)C=C[C@]5(C)[C@@]4(F)[C@@H](O)C[C@]3(C)[C@]2(C(=O)CO)O1
inactive: Potency [1] | Potency [3] | Potency [7] | Potency [6]
active: Potency [8] 9350 nM

CCn1nnc2c(N3CCOCC3)nc(-c3ccc(NC(=O)Nc4ccc(C(=O)N5CCN(C)CC5)cc4)cc3)nc21
active: Potency [1] 58 nM | Potency [10] 46.9 nM | Potency [5] 93.5 nM | Potency [8] 5.9 nM | Potency [6] 17.2 nM

Source: PubChem BioAssay (NCATS)
